# ALR inh: inhibitors of human ALR sulfhydryl oxidase, primary screen, biochemical, H2O2 detection, HRP-luminol luminescence, single point | FAD-linked sulfhydryl oxidase ALR (Homo sapiens), P55789 | AID 485317, 2010 | purified ALR, DTT oxidation | 290,000 compounds, 3.8% hits | inhibition, % (no concentration beside the values);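 active means mean replicate inhibition above about 79%, with every replicate also reaching it, limit read from the data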
# Target sequence (P55789 whole entry, looked up): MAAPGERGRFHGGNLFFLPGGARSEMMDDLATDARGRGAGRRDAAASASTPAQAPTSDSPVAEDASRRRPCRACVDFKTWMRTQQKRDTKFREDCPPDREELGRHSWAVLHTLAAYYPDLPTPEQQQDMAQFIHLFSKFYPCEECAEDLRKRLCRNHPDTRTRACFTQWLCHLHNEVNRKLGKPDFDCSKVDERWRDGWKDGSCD
# APOBEC3A inh: APOBEC3A ssDNA deaminase inhibitors, primary screen, selectivity assay for APOBEC3G inhibitor project, biochemical, FAM/TAMRA oligo cleavage fluorescence | DNA dC->dU-editing enzyme APOBEC-3A (Homo sapiens), P31941 | recombinant A3A, FAM/TAMRA ssDNA deamination fluorescence | inhibition, % at 20 µM | 330,000 compounds, 0.41% hits | AID 493011, 2011;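 active means at least 40% inhibition at 20 µM here, with at most 30% in a related deaminase screen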;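 further: plate controls were A3A with DMSO for no effect and wells lacking A3A enzyme for full effect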
# A3G deaminase: APOBEC3G DNA deaminase inhibitors, primary screen, biochemical, fluorescence, single-stranded DNA substrate, uHTS. recombinant A3G, ssDNA deamination FAM/TAMRA fluorescence. 330,000 compounds, 0.28% hits. DNA dC->dU-editing enzyme APOBEC-3G (Homo sapiens), Q9HC16. inhibition, % at 20 µM;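 active means inhibition of at least 40% at 20 µM, with no more than 30% in the related APOBEC3A deaminase screen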;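 further: plate controls were DMSO wells with A3G for no effect and wells lacking A3G enzyme for full effect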
# rCAG binder: binders of r(CAG) RNA repeats, primary screen, biochemical, fluorescence; AID 651821, 2012; inhibition, % at 3 µM; 370,000 compounds, 1.3% hits; r(CAG) RNA repeat, TO-PRO-1 dye displacement fluorescence;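 active means inhibition above the plate cutoff, the mean of all test compounds on that plate plus 3 SD, cut at about 35% in these data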;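 further: 0% = DMSO alone and 100% = 100 µM mitoxantrone as full dye displacement; higher means more dye released from RNA so lower well fluorescence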
# aDG glyco up: activators of alpha-DG glycosylation, primary screen, uHTS, Pro5-aDG cells, AlphaScreen. alpha-DG glycosylation AlphaScreen (IIH6); 0% Pro5, 100% B10-LARGE cell signal. activation, % at 10 µM. 360,000 compounds, 0.22% hits. AID 624168, 2012;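 active means activation of at least 8% versus controls, or a plate z-score of at least 8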;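 further: Pro5 are CHO cells carrying HIG-tagged alpha-DG that lacks glycosylation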
# PHOSPHO1 inh: PubChem AID 1565 | recombinant PHOSPHO1, absorbance phosphatase assay | inhibition, % at 13.3 µM | 290,000 compounds, 1.1% hits; in the data active means inhibition above about 60%
# Target sequence (Q8TCT1 whole entry, looked up): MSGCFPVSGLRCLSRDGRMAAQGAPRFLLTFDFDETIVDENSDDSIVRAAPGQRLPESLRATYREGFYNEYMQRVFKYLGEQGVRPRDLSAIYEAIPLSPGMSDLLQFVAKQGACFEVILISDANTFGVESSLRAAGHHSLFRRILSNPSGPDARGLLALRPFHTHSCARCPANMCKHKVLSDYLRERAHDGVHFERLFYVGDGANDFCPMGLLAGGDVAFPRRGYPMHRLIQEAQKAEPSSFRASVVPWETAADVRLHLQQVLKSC
# rCAG binder conf: small molecules binding CAG repeat RNA – biochemical, fluorescence, confirmation; shares compounds with rCAG binder; r(CAG) RNA repeat, TO-PRO-1 dye displacement fluorescence; inhibition, % at 3 µM; 4,300 compounds, 70% hits;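 active means inhibition above a per-plate cutoff, the mean inhibition of sample wells plus 3 SD, cut at about 35% in these data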;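 further: loss of TO-PRO-1 fluorescence as compound displaces dye from 1x1 AA loop RNA; 0% = DMSO only wells and 100% = 100 µM mitoxantrone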
# DNA CAG counter: displacement of TO-PRO-1 from CAG DNA duplex, counter-screen for rCAG RNA repeat binder project, biochemical, fluorescence, TO-PRO-1 dye, d(CAG) DNA oligo. shares compounds with rCAG binder. 4,300 compounds, 94% hits. d(CAG) DNA oligo TO-PRO-1 dye displacement. inhibition, % at 3 µM;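 active means inhibition above its plate's cutoff, the mean test-well inhibition plus 3 SD, cut at about 4.8% in these data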;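 further: 0% = DNA dye mix with DMSO and 100% = 100 µM mitoxantrone; hits displace the dye from DNA and so lower well fluorescence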
# DNA CAG DR: inhibitors of DNA CAG/GTC TO-PRO-1 complex, dose response, counter-screen for rCAG RNA repeat binder project, biochemical, fluorescence, TO-PRO-1 dye | shares compounds with rCAG binder | DNA CAG/GTC duplex TO-PRO-1 dye displacement fluorescence | IC50, µM | 250 compounds, 20% hits | AID 686960, 2013; in the data active means IC50 below about 10 µM
# Starred values were filed as active, the others as inactive; i = inactive; . = no result shown. In the library only some 5.4% were active in any assay of this set; here they are far more common.
SMILES,ALR inh,APOBEC3A inh,A3G deaminase,rCAG binder,aDG glyco up,PHOSPHO1 inh,rCAG binder conf,DNA CAG counter,others
Cc1cc(-c2n[nH]c(=S)n2N=Cc2cccc(OCc3ccccc3)c2)n[nH]1,.,.,.,30,.,.,.,.,
COc1ccc2c(c1)cc(C(=O)N/N=C/c1c(O)c(C(=O)O)cc3ccccc13)n2C,-2,-1,-1,91*,0,9,89*,68*,
O=C(CN1C(=O)S/C(=C\c2cccs2)C1=O)Nc1ccc(O)c(C(=O)O)c1,1,.,.,52*,0,12,37*,10*,
O=C(O)CSc1nc2sc3c(c2c(=O)n1Cc1ccccc1)CCCCC3,10,1,-6,53*,0,11,54*,17*,
NC(CCc1ccccc1)c1csc(Nc2ccc(C(=O)NCCO)cc2)n1 (configuration not stated),.,.,.,11,0,.,.,.,
CCOc1ccc([C@@H]2CC=C(C(=O)O)[C@H](c3cccc(Cl)c3)N2S(=O)(=O)c2ccc(C)cc2)cc1,6,-5,-9,69*,0,.,71*,33*,DNA CAG DR=i
Cc1ccc(C(C)C)c(OCc2ccc(C(=O)N/N=C/c3ccc(O)cc3O)cc2)c1,50,.,.,38*,1,-17,32,15*,
CCOC(=O)[C@@]12CCC3=C1N(CCC3)C(=O)[C@H](CC(=O)NCC13CC4CC(CC(C4)C1)C3)C2,.,.,.,2,.,.,.,.,
CCc1ccccc1NC(=S)N(Cc1ccc(C(=O)O)cc1)Cc1ccc(OC)c(OC)c1,-8,-5,-7,9,0,-1,.,.,
NNC(=S)Nc1cccc(-c2n[nH]c(=S)o2)c1,98*,-4,-3,51*,0,-112,18,6.8*,
CN(C(=O)CSc1nc(-c2ccc(C(C)(C)C)cc2)c(C#N)c(=O)[nH]1)C1CCCCC1,93*,0,-1,70*,1,14,84*,50*,
Cc1ccc(C)c(-c2cc(C(=O)Nc3nccs3)c3ccccc3n2)c1,-5,3,-2,7,0,27,.,.,
O=C(N/N=C/c1cc([N+](=O)[O-])cc([N+](=O)[O-])c1O)/C(=C\c1cccs1)NC(=O)c1ccccc1,-1,-3,-8,68*,0,-2,84*,53*,
CCCOc1ccc(C(=O)Nc2ccc(S(=O)(=O)Nc3onc(C)c3C)cc2)cc1,10,6,-4,49*,1,-8,28,5.2*,
O=C(Nc1ccc(Br)cc1)OCCCN1CCC2(CCCCC2)C1=O,.,.,.,5,.,.,.,.,
O=C(NC(NC(=S)Nc1c(Cl)cccc1Cl)C(Cl)(Cl)Cl)c1cccc([N+](=O)[O-])c1 (configuration not stated),-37,-2,-7,47*,4,-9,36*,16*,
NS(=O)(=O)c1ccc(N/N=C/c2ccc(O)c(O)c2O)c([N+](=O)[O-])c1,.,.,.,55*,0,29,76*,38*,
Cc1ccc(S(=O)(=O)N2[C@@H](c3ccc(Cl)c(Cl)c3)C(C(=O)O)=C[C@H]2CC2CCCC2)cc1,.,-1,-3,87*,0,.,86*,57*,
O=C(COC(=O)c1ccc(NS(=O)(=O)c2cccs2)cc1O)Nc1nc2ccccc2s1,.,4,-7,73*,0,41,64*,29*,
O=C(NCC(c1cccs1)N1CCOCC1)c1ccccc1NS(=O)(=O)c1ccc(Cl)c([N+](=O)[O-])c1 (configuration not stated),-17,-3,-7,78*,0,-2,78*,36*,
Cc1cccc(N/N=C(\C#N)S(=O)(=O)C(C)(C)C)c1,54,.,.,10,1,-1,.,.,
CCN1CCCCC(NC(=O)c2ccc(C)cc2)C1=O (configuration not stated),.,.,.,2,.,.,.,.,
O=C(Nc1ccccc1C(=O)O)c1cccc(C(=O)Nc2ccccc2C(=O)O)c1,5,-2,-2,50*,0,-11,42*,9.1*,
COc1ccc(OC)c(C2C(C(=O)c3cc4ccccc4o3)=C(O)C(=O)N2c2cc(C)on2)c1 (configuration not stated),-2,-2,-3,38*,0,54,42*,12*,
CC1CN(S(=O)(=O)c2ccc(NC(=O)c3cc(-c4ccccc4O)n[nH]3)cc2)CC(C)O1 (configuration not stated),34,1,0,37*,1,10,28,14*,
SMILES,ALR inh,APOBEC3A inh,A3G deaminase,rCAG binder,aDG glyco up,PHOSPHO1 inh,rCAG binder conf,DNA CAG counter,others
O=C(O)c1ccc(COc2ccccc2/C=C2\NC(=O)N(Cc3ccccc3F)C2=O)cc1,3,1,-4,42*,0,32,45*,14*,
N#C/C(=C/c1ccc(N2CCOCC2)o1)C(=O)Nc1ccccc1,.,.,.,-127,0,37,.,.,
O=C(O)CC/C(=N\Nc1ccc(S(=O)(=O)N2CCCC2)cc1[N+](=O)[O-])c1cccs1,.,.,.,71*,0,7,60*,22*,
N#Cc1c(/N=C/c2ccc(-c3ccccc3C(=O)O)o2)sc2c1CCCC2,.,31,7,7,0,-3,.,.,
CC(=O)OC1CC(C)(C)N(OC(=O)c2ccccc2)C(C)(C)C1,.,-2,-7,-11,0,28,.,.,
Cc1ccc(OCCSc2nc3ccccc3n2CC(=O)O)cc1,.,3,4,11,0,-12,.,.,
CCCc1cc2c(OC(=O)CC)c(-c3ccc(C(=O)OCC)o3)c(=O)oc2cc1OC,.,0,6,38*,0,2,33,6.8*,

# Assay outcomes deposited in PubChem by several laboratories.
